About 83,000 compounds went through this panel and 20% of them were active in at least one assay; those are over-represented in the sample as a whole.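 Compound tested at a single concentration for 48 hours in 96-well plates; a percent growth value below 10 was scored as active.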 A number with no mark means an inactive call. Active and inactive are the calls of the source.
Legend:
Experiment in all cases: NCI-60 one-dose screen, 48 h (100 = growth as untreated, 0 = no growth, -100 = all killed)
Conditions in all cases: 10 µM unless noted
DU-145 prostate = tested on: DU-145 prostate
K-562 leukemia = tested on: K-562 leukemia
MALME-3M melanoma = tested on: MALME-3M melanoma
MDA-MB-231 breast = tested on: MDA-MB-231 breast
RXF 393 renal = tested on: RXF 393 renal
SF-268 CNS = tested on: SF-268 CNS
SF-295 CNS = tested on: SF-295 CNS
SF-539 CNS = tested on: SF-539 CNS
UACC-257 melanoma = tested on: UACC-257 melanoma
M14 melanoma = tested on: M14 melanoma

| Structure (SMILES) | growth (DU-145 prostate) | growth (K-562 leukemia) | growth (MALME-3M melanoma) | growth (MDA-MB-231 breast) | growth (RXF 393 renal) | growth (SF-268 CNS) | growth (SF-295 CNS) | growth (SF-539 CNS) | growth (UACC-257 melanoma) | growth (M14 melanoma) |
| --- | --- | --- | --- | --- | --- | --- | --- | --- | --- | --- |
| CC1(COc2ccc3c(c2)ncn3-c2ccc3cccc(N4CCC(N)CC4)c3n2)COC1 | 15.9% | 0.523% (active) | 20.8% | 4.69% (active) | -58.6% (active) | 9.66% (active) | 59.8% | -82.3% (active) | -50.3% (active) | 2.82% (active) |
| Cc1nn(-c2ccccc2)c2c1N=c1s/c(=C\c3cn(-c4ccccc4)nc3-c3ccc(Cl)cc3)c(=O)n1C(C)N2 (centres undefined) | 59.7% | 119% | 124% | 78.5% | 114% | 91% | 116% | 85.6% | 111% | 107% |
| N#Cc1ccc(-n2nnc3ccccc32)cc1C#N | 93.5% | 93% | 96.6% | 111% | 100% | 105% | 91.5% | 101% | 89.4% | 106% |
| O=C(Cn1ccnc1)Nc1ccc(-c2nc3ccccc3s2)cc1 | 81.1% | 39.6% | 81.8% | 80.1% | 102% | 81.1% | 65.5% | 81.3% | 67.6% | 94.4% |
| Cc1c(N)ccc(-c2ccc(N)c(C)c2S(=O)(=O)O)c1S(=O)(=O)O | 111% | 101% | 127% | 109% | 118% | 109% | 117% | 126% | 115% | 108% |
| CN1CCN(CCOc2cc(OC3CCOCC3)c3c(Nc4c(Cl)ccc5c4OCO5)ncnc3c2)CC1 | 43.8% | 5.29% (active) | 98.3% | 61.3% | 31.6% | 61.4% | 77.8% | 60% | 82.7% | 79.4% |
| Cc1cccc(C)c1N1C(c2ccccc2)=NNC12C=CC(=O)c1c(O)cccc12 (centres undefined) | 93.7% | 46.5% | 62.7% | 91.9% | 105% | 84.3% | 61.3% | 67.1% | 58.5% | 54.2% |
| CNC(=O)c1cc(Oc2cccc3nc(Nc4ccc(Cl)c(F)c4)ccc23)ccn1 | 71.3% | 83.8% | 1.36% (active) | 73.5% | 8.19% (active) | 55.4% | 51.5% | 41.1% | 74.5% | 80.2% |
| C[C@@H]1COC(Nc2ccc3ncnc(Nc4ccc(OCc5nccs5)c(Cl)c4)c3c2)=N1 | 36.1% | 22.6% | 38% | 42.8% | 49.1% | 46.5% | 18.9% | 65.5% | 48.3% | 19.5% |
| Clc1ccc(Nc2nccc(Nc3ccc4[nH]ncc4c3)n2)cc1 | 49.8% | -7.92% (active) | 87.5% | 68.8% | 35.1% | 60.4% | 70.9% | 75.8% | 87.6% | 43.8% |
| O=C(CNc1nc(-c2ccc(Cl)cc2)cs1)Nc1ccc(-c2nc3ccccc3s2)cc1 | 95% | 96.4% | 102% | 84.7% | 106% | 90.8% | 98.6% | 97% | 100% | 88.2% |
| CC[C@H](Nc1ncnc2nc[nH]c12)c1nc2cccc(F)c2c(=O)n1-c1ccccc1 | 62.4% | 83.6% | 88.9% | 89.1% | 2.02% (active) | 71% | 57.9% | 102% | 39.9% | 85.3% |
| CCN(CC)CCOc1ccc(/C(=C(\C)c2ccc(Cl)cc2)c2ccc(Cl)cc2)cc1 | 97.2% | 7.09% (active) | 87.2% | 84.3% | 51.2% | 80.7% | 65.2% | 67% | 96.1% | 71% |
| CS(=O)(=O)N1CCc2c(-c3cnc(N)nc3)nc(N3CCOCC3)nc21 | 13.5% | 22.3% | -17.6% (active) | 30.4% | -36.2% (active) | 14.7% | -34.7% (active) | -45.1% (active) | -18% (active) | 10.4% |
| O=C(Cn1cncn1)Nc1ccc(-c2nc3ccccc3s2)cc1 | 94.5% | 85.8% | 100% | 96.5% | 125% | 97.1% | 91.9% | 108% | 102% | 111% |
| CC(C)Nc1cc(-c2c[nH]c(C(=O)N[C@H](CO)c3cccc(Cl)c3)c2)c(Cl)cn1 | 57.4% | 19.8% | 9.08% (active) | 20.1% | 2.5% (active) | 59.6% | 45.6% | 45.2% | -9.52% (active) | 3.28% (active) |
| Nc1ncnc2c1c(-c1cccc(OCc3ccccc3)c1)cn2C1CC(CN2CCC2)C1 (centres undefined) | 44.5% | -45.7% (active) | -79.7% (active) | 3.88% (active) | -16.4% (active) | 17.3% | -47.3% (active) | -84.4% (active) | -79.4% (active) | -78.1% (active) |
| COc1cc(Nc2ncc3c(n2)-c2ccc(Cl)cc2C(c2c(F)cccc2OC)=NC3)ccc1C(=O)O | 78.4% | 44.9% | 72.4% | 69.6% | 95% | 73% | 64.6% | 56.6% | 80.8% | 62.8% |
| N#Cc1cc2[nH]c3ccc(OC(F)(F)F)cc3c2oc1=O | 99.4% | 28.8% | 79.6% | 84.6% | 76.8% | 75.5% | 80.3% | 90% |  | 68.4% |
| Cn1cnc2c(F)c(Nc3ccc(Br)cc3Cl)c(C(=O)NOCCO)cc21 | 69.6% | 47.2% | -16.2% (active) | 24.7% | 14.7% | 77.2% | 82.8% | 69% | -21.2% (active) | 6.05% (active) |
| CC(C)c1cc(CNc2nc(Nc3cc(C4CC4)[nH]n3)cc(N3CCN(C)CC3)n2)on1 | -15.7% (active) | 5.67% (active) | -42.9% (active) | 6.11% (active) | -54.1% (active) | -3.51% (active) | 6.84% (active) | -61.8% (active) | -14.3% (active) | -37.5% (active) |
| CC(=O)CC1CCCC1c1ccc2ccccc2c1 (centres undefined) | 107% | 104% | 99.1% | 102% | 109% | 102% | 106% | 95.8% | 97.8% | 109% |
| O=C(COc1ccc(/C=C2\Cc3ccc(Cl)cc3C2=O)cc1)Nc1nccs1 | 118% | 121% | 126% | 92.2% | 98.2% | 114% | 113% | 96.8% | 98.5% | 103% |
| CC(=O)O[C@]1(C)C[C@H](O)[C@]2(O)C=CO[C@H](O[C@@H]3O[C@H](CO)[C@@H](O)[C@H](O)[C@H]3O)[C@@H]21 | 102% | 97.3% | 97.5% | 98.5% | 109% | 94.3% | 90.9% | 97.5% | 109% | 98.6% |
| CN(C)C[C@@H]1CCn2cc(c3ccccc32)C2=C(C(=O)NC2=O)c2cn(c3ccccc23)CCO1 | 13.2% | -58.7% (active) | -70.5% (active) | -35.8% (active) | -72.9% (active) | 36.6% | 21% | -93.2% (active) | -20.1% (active) | 3.4% (active) |
